# Assay results: PubChem BioAssay (NCI)
# The panel holds about 83,000 compounds, 20% with a hit somewhere; the sample as a whole holds those more often.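 Percent growth is the endpoint: 0 to 100 indicates growth inhibition (40 means 60% inhibition), 0 means no net growth, and negative values indicate cell death.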 Values without a mark were called inactive. The source made the active and inactive calls. The calls were made as follows: active = growth percent below 10; inactive = the rest.
# Tests used:
# Experiment in all cases: NCI-60 one-dose screen, 48 h (100 = growth as untreated, 0 = no growth, -100 = all killed)
# Details in all cases: 10 µM unless noted
# T-47D breast = tested on: T-47D breast
# BT-549 breast = tested on: BT-549 breast
# MDA-MB-435 melanoma = tested on: MDA-MB-435 melanoma
# SW-620 colon = tested on: SW-620 colon
# MCF7 breast = tested on: MCF7 breast
# HCT-116 colon = tested on: HCT-116 colon
# HCC-2998 colon = tested on: HCC-2998 colon
# KM12 colon = tested on: KM12 colon
SMILES,growth (T-47D breast),growth (BT-549 breast),growth (MDA-MB-435 melanoma),growth (SW-620 colon),growth (MCF7 breast),growth (HCT-116 colon),growth (HCC-2998 colon),growth (KM12 colon)
COc1ccc(NC(=O)c2ccc3c(c2)nc(-c2cc4ccccc4[nH]c2=O)n3-c2cc(C(C)(C)C)[nH]n2)cc1,78.9%,84.5%,92.5%,102%,81.3%,86%,105%,90.5%
Nc1ccc(Br)cn1,98.7%,94.7%,113%,104%,110%,96.4%,98.1%,
N#Cc1c(-c2ccc(O)cc2)c2c(N)nn(-c3ccccc3)c2[nH]c1=O,112%,111%,108%,102%,101%,108%,110%,102%
OCC(CO)(CCl)CCl,94.2%,95.6%,105%,101%,94.2%,78.6%,101%,99.9%
CCCCC[C@H]1CC=C2C(=O)C=C[C@@H]2CC=CCCCC(=O)O[C@@H](CCCCC)CC=C2C(=O)C=C[C@@H]2CC=CCCCC(=O)O[C@@H](CCCCC)CC=C2C(=O)C=C[C@@H]2CC=CCCCC(=O)O1,-10.2% [8.75 µM] (active),-37.7% [8.75 µM] (active),-31.8% [8.75 µM] (active),2.25% [8.75 µM] (active),5.55% [8.75 µM] (active),-89.8% [8.75 µM] (active),-38.7% [8.75 µM] (active),-41% [8.75 µM] (active)
CC(=O)OC[C@]12CC[C@@H](/C(C)=N/O)[C@@H]1[C@H]1CC[C@@H]3[C@@]4(C)CCCNC(C)(C)[C@@H]4CC[C@@]3(C)[C@]1(C)CC2,47.7%,66.2%,81.8%,80.3%,57.4%,46.5%,95.2%,76.4%
CCCCCCCN(CCCCCCC)C(=N)c1ccnc2ccccc12,-39.9% (active),56%,-88.5% (active),-75.9% (active),-62.2% (active),-83.7% (active),-87% (active),-16.8% (active)
O=C(N/N=C/c1ccccc1SSc1ccccc1/C=N/NC(=O)c1ccccc1)c1ccccc1,43.6%,30.1%,46.1%,41.6%,10.1%,24.6%,55.6%,36.4%
Cn1c2c(Cl)c(Cl)ccc2c2c(C#N)c[nH]c(=O)c21,102%,120%,115%,106%,96.5%,92.7%,97.2%,111%
N#Cc1cnc2cc(OC[C@@H](O)CO)c(NC(=O)C3CCCC3)cc2c1Nc1ccc(OCc2cccc(F)c2)c(Cl)c1,-15.1% (active),-72.8% (active),20.3%,15.8%,-68.1% (active),-32.2% (active),-65.2% (active),45%
COC(=O)[C@]12CC[C@@H](C)[C@H](C)[C@@H]1C1=CC[C@@H]3[C@@](C)(CC#N)C4=C(C[C@@]3(C)[C@]1(C)CC2)OC[C@]4(C)C=O,-9.08% (active),-15.2% (active),3.05% (active),0.614% (active),-10.2% (active),3.7% (active),-45.3% (active),4.23% (active)
OCCNc1nc(Nc2ccc(Cl)c(Cl)c2)nc2ccccc12,67.9%,77.8%,50%,28.6%,30.3%,29.7%,-37.9% (active),35.5%
CC1(C)[C@@H](O)CC[C@]2(C)[C@H]3CC[C@@H]4[C@H]5[C@H](C(=O)/C=C/c6ccc(C(F)(F)F)cc6)CC[C@]5(CO)CC[C@@]4(C)[C@]3(C)CC[C@@H]12,34.1%,60%,42.5%,44.5%,32.3%,15.3%,77.2%,68.7%
CN(CSc1ccc(Cl)cc1)c1ccc(CSc2ccc(Cl)cc2)cc1,48.6%,51.4%,45.8%,67.5%,51.8%,58.1%,85.3%,46.1%
CC1(n2nnnc2N2CCCN(c3ncccc3N)CC2)CCC1,101%,99.4%,99.5%,104%,95.5%,84.1%,108%,102%
CC(=O)OC(C)COc1ccc(-c2ccccc2)cc1 (configuration not stated),88.6%,98.6%,98.6%,100%,103%,81.2%,104%,98.8%

SMILES,growth (T-47D breast),growth (BT-549 breast),growth (MDA-MB-435 melanoma),growth (SW-620 colon),growth (MCF7 breast),growth (HCT-116 colon),growth (HCC-2998 colon),growth (KM12 colon)
C/C(=N\Nc1ccc2ccccc2n1)c1ccccn1,19.8%,20.3%,3.21% (active),10.3%,8.28% (active),-12% (active),18.1%,6.76% (active)
COc1cc2nc(Cl)nc(Nc3cccc(C(=O)/C=C/c4ccccc4)c3)c2cc1OC,68.8%,62.9%,36.5%,-11.9% (active),12.3%,-52.1% (active),57.4%,9.13% (active)
Cn1cc(-c2nc(-c3c[nH]c4ncccc34)cs2)c2cc(Br)ccc21,84%,99.8%,79.8%,95.8%,35.3%,64.4%,99.8%,62.5%
COC(=O)CCCCCn1c2ccccc2c2c3c(c4c5ccccc5[nH]c4c21)C(=O)N(O)C3=O,21.6%,59%,71.2%,48.7%,13.1%,28.4%,55.4%,46.5%
CCC(c1ccc(OC)cc1)C(CC)c1ccc(O)c(CN2CCCCC2)c1 (configuration not stated),36.9%,72.1%,81.6%,71.6%,63%,38.7%,6.27% (active),79.7%
COc1ccc2c(c1)c(-c1nc(-c3cn(C)c4ncccc34)cs1)cn2CCCN1CCCCC1,64%,80.5%,26%,-22.9% (active),34%,-93.2% (active),102%,57.4%
COc1ccc2c(c1)c1nc3cc(C)c(C)cc3nc1n2CCN(C)C,25.3%,56%,18.1%,-66.1% (active),-69.9% (active),-70.1% (active),20.5%,18%
NCCNc1nc(-c2ccccc2)nc2nc(-c3ccccc3)oc12,81.7%,97.7%,92.2%,51%,81.2%,54.7%,98.6%,98.8%
Cc1ccc(Cc2cnc(NC(=O)/C=C/c3cccc(C)c3)s2)cc1,39.8%,-5.4% (active),-44.7% (active),17%,14.6%,2.53% (active),12.4%,16.1%
COC(=O)[C@]12CC[C@@H](C)[C@H](C)[C@@H]1C1=CC[C@@H]3[C@@]4(C)C[C@@H](O)OC[C@](C)(C=O)C4C(=O)C[C@@]3(C)[C@]1(C)CC2 (some centres not stated),-4.48% (active),-10.1% (active),2.15% (active),17%,6.16% (active),-44.4% (active),6.06% (active),6.15% (active)
C[C@@H](Oc1ccc(C(=O)NS(=O)(=O)C(C)(C)C)cc1C(F)(F)F)c1ccc(Oc2ccccc2)cn1,39%,27.6%,-50.1% (active),23.3%,15%,25.5%,61.1%,28.3%
CN1CCN(c2ccc3nc(-c4[nH]ncc4Nc4ncnc5[nH]ccc45)[nH]c3c2)CC1,-3.09% (active),-41.9% (active),0.107% (active),3.78% (active),3.28% (active),2.16% (active),-23.2% (active),10.2%
N=c1c(S(=O)(=O)c2ccccc2)cc2c(=O)n3ccccc3nc2n1C1CCCC1,79.8%,89.3%,108%,99.3%,93.8%,91.5%,103%,98.5%
c1cc(N2CCCC2)c2nc(-c3[nH]ncc3Nc3ncnc4[nH]ccc34)[nH]c2c1,0.99% (active),-37% (active),-80.8% (active),2.01% (active),-23% (active),-9.45% (active),-30.4% (active),-20.4% (active)
Cn1cc(-c2nc(-c3c[nH]c4ncccc34)cs2)c2cc(F)ccc21,24.3%,58%,0.641% (active),31.8%,7.84% (active),20.3%,20.5%,-12.7% (active)
